According to PubChem BioAssay:
Activity calls are given as the source filed them.

Legend:
[1] = A549 cell viability effects, profiling panel, calcein-AM fluorescence, 48 h, basal (AID 1162); details: higher = more signal
[2] = adipocyte viability effects, profiling panel, cell-based, 3T3-L1 adipocytes, calcein-AM fluorescence, 48 h, basal (AID 1163); details: 3T3-L1 adipocytes viability, higher = more signal
[3] = HepG2 cell viability effects, profiling panel, calcein-AM fluorescence, 48 h, basal (AID 1164); details: higher = more signal
[4] = MM1S cell viability effects, profiling panel, calcein-AM fluorescence, 48 h, basal (AID 1165); details: higher = more signal;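 note: viability of MM1S multiple myeloma cells under basal unstimulated conditions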
[5] = basal RPMI8226 viability, no added stimulus, profiling panel, cell-based, calcein-AM fluorescence, 48 h, PK04 Diversity Set (AID 1166); details: RPMI8226 myeloma viability, higher = more signal;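 note: cells grown under basal conditions without added stimulus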
[6] = basal HepG2 mitochondrial membrane potential changes, profiling panel, cell-based, JC-1 fluorescence, 24 h, 100 nL compound (AID 1167); details: higher = more signal
[7] = basal 3T3-L1 adipocyte mitochondrial potential changes, profiling panel, cell-based, JC-1 fluorescence, 3T3-L1 adipocytes, 24 h, 100 nL compound (AID 1168); details: JC-1 mitochondrial fluorescence, higher = more signal, called active from +8 up or from −8 down
[8] = basal RPMI8226 mitochondrial membrane potential changes, profiling panel, cell-based, JC-1 fluorescence, 24 h, 100 nL compound (AID 1169); details: RPMI8226 myeloma, JC-1 mitochondrial potential fluorescence, higher = more signal
[9] = basal MM1S mitochondrial membrane potential changes, profiling panel, cell-based, JC-1 fluorescence, 24 h, 100 nL compound (AID 1170); details: higher = more signal
[10] = A549 lung cancer cell viability effects, profiling panel, resazurin fluorescence, 24 h, PK04 Diversity Set (AID 1171); details: higher = more signal, called active from +8 up or from −8 down
Note: test concentration not given here.

| SMILES | z-score [1] | z-score [2] | z-score [3] | z-score [4] | z-score [5] | z-score [6] | z-score [7] | z-score [8] | z-score [9] | z-score [10] |
| --- | --- | --- | --- | --- | --- | --- | --- | --- | --- | --- |
| COc1cccc([C@H]2Oc3ccc(OC)cc3C(=NO[C@@H](C)c3cc(-c4c(C)cc(C)cc4C)no3)[C@@H]2O)c1 | -0.744 | -0.583 | -1.08 | -1.38 | -0.845 | -2.54 | -2.31 (inactive) | 0.118 | 0.463 | 0.321 (inactive) |
| C[C@@H]1CC[C@@H](C(=O)O)N[C@H]1c1cccc(N2CCOCC2)c1 | 1.03 | -0.219 | 0.0881 | 0.401 | 1.07 | 1.66 | 0.631 (inactive) | -0.157 | -0.144 | 0.148 (inactive) |
| O=C(NN=C1C[C@@H](O)[C@@H](O)[C@@H]2[C@@H]3C(=O)N(Cc4ccc5c(c4)OCO5)C(=O)[C@@H]3CC[C@@H]12)OCc1ccccc1 | -0.592 | 0.911 | -0.423 | 0.291 | -0.531 | 0.222 | 0.243 (inactive) | 0.967 | -1.65 | 0.729 (inactive) |
| CC(C)C(=O)N[C@H]1CCCN1C(=O)C=Cc1ccccc1 | -0.0724 | -0.578 | 0.176 | -0.903 | -0.1 | -0.541 | -0.288 (inactive) | 0.6 | -0.0562 | 0.182 (inactive) |
| O=C1[C@H]2[C@H]3[C@H](O)[C@H](O)CC(=NOC[C@@H](O)COCc4ccco4)[C@@H]3CC[C@H]2C(=O)N1C1CCCCC1 | 0.0095 | 0.272 | 0.444 | 0.0224 | -0.002 | -0.82 | -0.181 (inactive) | -0.422 | -0.891 | 0.014 (inactive) |
| CCOC(=O)CCN1C(=O)[C@H]2[C@H]3[C@H](O)[C@H](O)CC(=O)[C@@H]3CC[C@H]2C1=O | -0.856 | 0.314 | -0.0609 | -0.885 | 0.456 | -0.385 | -0.368 (inactive) | -0.798 | 0.325 | 0.699 (inactive) |
| CON=C1c2cc(OC)ccc2O[C@H](c2cccc(OC)c2)[C@H]1O | 0.744 | 0.448 | -0.743 | -0.416 | 0.53 | 0.181 | -0.672 (inactive) | -0.0443 | 1.39 | -0.124 (inactive) |
| CC[C@@H](c1ccccc1)n1c(=O)n2n(c1=O)[C@H]1[C@H](O)[C@@H]3O[C@@H]3C(=NOCc3ccccc3)[C@H]1CC2 | -2.83 | 0.229 | -3.76 | -3.1 | -3.84 | 0.517 | -0.327 (inactive) | -1.05 | -1.68 | -2.54 (inactive) |
| Cc1ccc(C(C)C)n1C(=O)OC(C)(C)C | 1.88 | 0.0856 | 0.577 | 0.547 | 0.228 | -0.503 | 0.499 (inactive) | 0.68 | 0.196 | -1.47 (inactive) |
| Cc1cc(C)c(-c2cc([C@H](C)ON=C[C@@H](C)[C@H](OCc3ccccc3)C(C)C)on2)c(C)c1 | 0.66 | -0.0328 | 0.163 | 0.682 | -0.234 | 3.57 | -0.508 (inactive) | -0.149 | -0.143 | -0.0597 (inactive) |
| CO[C@@H](C(C)C)[C@@H](C)C1OC(=O)CC1O (stereo not given in full) | -0.729 | -0.121 | -0.349 | 0.534 | -0.908 | -0.518 | -0.419 (inactive) | -0.147 | -0.0891 | -0.196 (inactive) |
| CCN1C(=O)[C@H]2[C@@H]3C(=CC[C@H]2C1=O)C(=O)[C@H]1O[C@H]1[C@H]3O | -0.163 | 0.634 | -0.929 | -3.04 | -3.9 | -2.06 | 0.772 (inactive) | -0.991 | -2.82 | -1.17 (inactive) |
| CCOC(=O)[C@H](Cc1ccccc1)NC(=O)CCC1CC(OC(=O)NCc2ccc3c(c2)OCO3)CC2(CCCC(COC(=O)NCCOC)O2)O1 (stereo not given in full) | 0.58 | -0.182 | -0.971 | 1.05 | -1.56 | 0.724 | -0.844 (inactive) | -0.817 | -1.37 | 0.32 (inactive) |
| CC(C)(C)N1C(=O)[C@H]2[C@H]3[C@H](O)[C@H](O)CC(=NNC(=O)OCc4ccccc4)[C@@H]3CC[C@H]2C1=O | 0.193 | -0.166 | -0.289 | 0.0671 | 0.489 | -0.813 | -0.323 (inactive) | -0.368 | -0.368 | -0.548 (inactive) |
| COCCNC(=O)OCC1CCCC2(CC(OC(=O)NCc3cccc4ccccc34)CC(CCC(=O)N[C@@H](C)C(=O)OC)O2)O1 (stereo not given in full) | 1.89 | -0.812 | 0.791 | -0.215 | -0.886 | 1.64 | -0.0355 (inactive) | -0.125 | -1.16 | 1.67 (inactive) |
| O=C1CCCC=C1C(O)C1CCCCC1 (stereo not given) | -0.586 | -0.464 | -0.22 | 0.766 | -0.241 | -0.86 | -1.15 (inactive) | -0.121 | 0.327 | 0.436 (inactive) |

| SMILES | z-score [1] | z-score [2] | z-score [3] | z-score [4] | z-score [5] | z-score [6] | z-score [7] | z-score [8] | z-score [9] | z-score [10] |
| --- | --- | --- | --- | --- | --- | --- | --- | --- | --- | --- |
| CC(C)=NOC(C)CN1CCCCc2nc(C)c(C)cc21 (stereo not given) | 0.0529 | -0.047 | -0.018 | -0.3 | -0.637 | -0.792 | -0.78 (inactive) | -0.633 | 0.354 | -0.585 (inactive) |
| Cc1ccc(S(=O)(=O)N[C@@H]2COC(=O)CC=C[C@@H](C)[C@H](NS(=O)(=O)c3ccc(C)cc3)COC(=O)[C@H](C)NC(=O)CC=C[C@H]2C)cc1 | 0.697 | -0.0454 | 0.428 | -0.987 | 0.158 | 0.209 | 0.099 (inactive) | 0.389 | 1.03 | -0.395 (inactive) |
| CO[C@@H]1[C@H](O)CO[C@H]1C=Cc1ccccc1 | 0.998 | 1.12 | -0.0866 | 0.018 | -0.664 | 0.161 | -0.267 (inactive) | 0.337 | 0.859 | -0.587 (inactive) |
| CCOC(=O)[C@H](Cc1ccccc1)NC(=O)CCC1CC(OC(=O)NCCc2ccc(F)cc2)CC2(CCCC(COC(=O)NCc3cccc(C(F)(F)F)c3)O2)O1 (stereo not given in full) | -0.754 | 0.15 | -0.875 | -0.0822 | -1.82 | 0.502 | -0.306 (inactive) | 0.562 | 0.464 | 1.39 (inactive) |
| CC(C)(C)N1C(=O)[C@H]2[C@H]3[C@H](O)[C@H](O)CC(=NOC[C@@H](O)COCc4ccco4)[C@@H]3CC[C@H]2C1=O | -0.535 | 0.935 | -0.274 | 0.268 | -1.63 | -1.12 | -0.243 (inactive) | 0.431 | 0.325 | -0.0978 (inactive) |
| C[C@@H](c1ccccc1)N1C(=O)[C@H]2[C@H]3[C@H](O)[C@H](O)CC(=NOCc4ccccc4)[C@@H]3CC[C@H]2C1=O | 0.048 | -0.0375 | -0.628 | 0.67 | -2.15 | -0.265 | -0.985 (inactive) | -0.0343 | 0.645 | -0.273 (inactive) |
| C#CCCCON=C1C[C@@H](O)[C@@H](O)[C@@H]2[C@@H]3C(=O)N(C4CCCCC4)C(=O)[C@@H]3CC[C@@H]12 | -0.205 | -0.117 | -0.139 | 0.183 | -1.94 | -1.32 | -0.462 (inactive) | -0.0811 | 0.431 | -0.255 (inactive) |
| CON=C[C@@H](OC)[C@H](C)C=CCC(=O)OC | -0.0933 | -0.105 | 0.262 | 0.253 | 0.205 | -0.34 | -1.2 (inactive) | 0.673 | 0.856 | 0.213 (inactive) |
| O=C1C2=CC[C@H]3C(=O)N(C[C@@H]4CCCO4)C(=O)[C@H]3[C@H]2[C@H](O)[C@@H]2O[C@H]12 | 0.144 | -0.579 | -0.228 | -3.11 | -3.32 | -0.549 | 0.465 (inactive) | -0.836 | -3.04 | -0.824 (inactive) |
| CC(=O)OC[C@H]1O[C@@H](ON=C2[C@H]3CCn4c(=O)n(-c5ccccc5)c(=O)n4[C@H]3[C@H](O)[C@@H]3O[C@H]23)[C@H](OC(C)=O)[C@@H](OC(C)=O)[C@@H]1OC(C)=O | -0.0311 | -1.14 | 0.707 | -0.0928 | -0.105 | -0.506 | -0.0849 (inactive) | -0.0535 | -0.64 | -0.713 (inactive) |
| C[C@H]1CC[C@H]2C(=O)OC(COc3ccc(C(C)(C)C)cc3)CN2[C@@H]1c1ccc(Br)cc1 (stereo not given in full) | 2.19 | 0.193 | 0.349 | 0.793 | 0.253 | 0.745 | -0.414 (inactive) | 0.566 | 0.855 | 0.479 (inactive) |
| CCc1cc2c(nc1CC)CCN(CCC(C)=NOC(C)CN1CCCCc3nc(C)c(C)cc31)C2 (stereo not given) | 0.115 | 0.97 | 0.101 | -2.89 | -0.51 | 6.12 | -1.02 (inactive) | -0.39 | -0.104 | 0.639 (inactive) |
| COc1ccc(OC[C@H]2CN3[C@@H](CC[C@@H](C)[C@@H]3c3ccc(Br)cc3)C(=O)O2)cc1 | -0.0668 | 0.0118 | -0.227 | 0.829 | -1.2 | -0.057 | -0.187 (inactive) | 0.979 | 0.381 | -0.914 (inactive) |
| C#CCCCON=C1C[C@@H](O)[C@@H](O)[C@@H]2[C@@H]3C(=O)N(CC)C(=O)[C@@H]3CC[C@H]12 | -0.662 | -0.751 | 0.0801 | 0.489 | 0.516 | -0.58 | -0.625 (inactive) | -0.569 | -0.533 | -0.479 (inactive) |
| COC(=O)[C@H](C)NC(=O)CCC1CC(OC(=O)NCc2ccc3c(c2)OCO3)CC2(CCCC(COC(=O)NCCc3ccc(Cl)cc3)O2)O1 (stereo not given in full) | -0.508 | 0.38 | -0.796 | -0.99 | -1.27 | 0.718 | -0.527 (inactive) | -0.342 | -0.864 | 1.02 (inactive) |
